Results from PubChem BioAssay AID651610 (Broad Institute, 2012).
Screen size: about 360,000 compounds; about 3,900 (1.1%) were called active.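 Rule for the calls: active = mean replicate inhibition score of at least 50 and every replicate individually at or above 50; inconclusive = only one of the two criteria met; inactive = mean below 50 and not all replicates reaching 50.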 Many of the other results were omitted from the sample, so actives are more common in it than they were.

Experiment: blockers of JRFL envelope-mediated fusion – HeLa-JRFL effector, CEM21 target cells, luciferase, primary screen (AID 651610);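 note: 0% = plate neutral controls and 100% = maraviroc near 300 nM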
Settings: HeLa-JRFL Env/CEM21 cell fusion, active compounds read high; at 16.7 µM unless noted

inhibition, active:
CN(c1ccc2nc3ccccc3c(=O)n2n1)C1CCCCC1 68.2% [at 12.3 µM], OCCN1CCN(C(=S)c2ccc(-c3ccccc3)cc2)CC1 71.3% [at 12.3 µM], C[C@@H]1Cn2cnc(C(=O)Nc3ccc(CNC(=O)OC(C)(C)C)cc3)c2C(=O)N1 58.6% [at 12.3 µM], Cc1cccc(-n2c(SCC(N)=O)nc3c(c2=O)C2(CCCCC2)Cc2ccccc2-3)c1 87% [at 12.3 µM], CN(Cc1c(F)cccc1Cl)C(=O)COC(=O)Cn1cnc2ccccc2c1=O 63.4% [at 12.3 µM], CCCCCCCCN1C(=O)[C@@H](CC(=O)NCc2ccccc2)C[C@@]2(C(=O)OC)C1=C[C@H](C(C)(C)C)O[C@@H]2C 64.7% [at 12.3 µM], Cc1cc(O)ccc1-c1cc(C(=O)NCc2cc(C(F)(F)F)cc(C(F)(F)F)c2)[nH]n1 59.8% [at 12.3 µM], Cc1oc2c(F)c(F)c(F)c(F)c2c1S(=O)(=O)Nc1cccc(C(F)(F)F)c1 55% [at 12.3 µM], CCOC(=O)C(C)Oc1cccc2c(=O)n(CC(=O)NCCc3ccc(OC)c(OC)c3)ccc12 (stereo not given) 88.4% [at 12.3 µM], CCCCCc1c(Cc2ccccc2)ncn1CCc1ccccc1OC 109% [at 12.3 µM], CC(=O)C1=C(C)N(Cc2ccc(Cl)cc2)C(=S)NC1c1ccc(F)cc1 (stereo not given) 62.3% [at 12.3 µM], CCc1ccc(N(CC)c2ncnc3nc[nH]c23)cc1 55.5% [at 12.3 µM]

inhibition, inactive:
CN1CCN(C(=O)C[C@@H]2C[C@H]3c4cc(NC(=O)NC5CCCC5)ccc4O[C@H]3[C@H](CO)O2)CC1 -16.8%, C/C=C/c1ccc2c(c1)O[C@H](CN(C)C(=O)C1CCCCC1)[C@@H](C)CN([C@@H](C)CO)S2(=O)=O 8.29%, C[C@@H]1CN([C@@H](C)CO)C(=O)Cc2cc(NC(=O)C3CCCCC3)ccc2O[C@@H]1CN(C)CC1CCCCC1 -8.61%, C[C@@H]1CN([C@H](C)CO)C(=O)c2cc(NC(=O)Nc3ccc(C(F)(F)F)cc3)ccc2O[C@@H](C)CCCCO[C@@H]1CN(C)Cc1ccc(C(F)(F)F)cc1 32%, CNC(=O)C[C@@H]1CC[C@@H]2[C@H](COc3ccc(NC(=O)c4cccs4)cc3C(=O)N2C)O1 0.696%, CCC(C)c1ccccc1N1CC(C(=O)N2CCN(S(=O)(=O)c3ccc(F)cc3)CC2)CC1=O (stereo not given) 18.5% [at 12.3 µM], CC(C)C[C@@H](COCc1ccc(Cl)cc1)N1CCN(C(=O)c2ccc(Cl)cc2Cl)CCC1=O -24.6% [at 12.3 µM], C[C@H]1CCCCO[C@@H](CN(C)C(=O)c2ccccc2)[C@@H](C)CN([C@@H](C)CO)C(=O)c2cc(NS(=O)(=O)c3ccccc3)ccc2O1 -27.7%, CNC(=O)C[C@@H]1CC[C@H]2[C@@H](COc3ccc(NC(=O)NCc4ccccc4)cc3C(=O)N2C)O1 -0.208%, CCn1c(SCC(=O)NC2CCCC2)nnc1-c1ccoc1C -2.28% [at 12.3 µM], Cc1ccc(C(c2nnnn2CS(=O)(=O)c2ccc(C)cc2)N2CCC(C)CC2)cc1 (stereo not given) 53.3% [at 12.3 µM], C[C@@H]1CCCCO[C@@H](CN(C)C(=O)Nc2ccccc2)[C@@H](C)CN([C@@H](C)CO)C(=O)c2cc(N(C)C)ccc2O1 -2.93%, COc1cccc(C(=O)Nc2ccc3c(c2)C(=O)N(C)[C@@H]2CC[C@H](CC(=O)NCCCN4CCOCC4)O[C@H]2CO3)c1 -4.21%, O=C(NCc1ccncn1)[C@@H]1[C@@H](CO)[C@@H]2Cn3c(ccc(-c4ccc(F)cc4)c3=O)[C@@H]2N1CC1CC1 -1.91%, CCOC(=O)C1=C(CCc2ccccc2)NC(=O)NC1c1ccc2ccccc2c1 (stereo not given) 6.29% [at 12.3 µM], COc1ccc(/C=C2\SC(=S)N(CCC(=O)N3CCOCC3)C2=O)cc1OC 6.28% [at 12.3 µM], C[C@@H]1CN([C@H](C)CO)C(=O)c2cc(C3=CCCC3)cnc2O[C@@H]1CN(C)C(=O)Nc1ccc(F)cc1 4.49%, CC(=O)c1ccc(S(=O)(=O)N2CCC3(CC2)OCCO3)cc1 -7.27% [at 12.3 µM], O=C(CSc1nnc(Cc2ccccc2)n1-c1ccccc1)N1CCOCC1 -26.5% [at 12.3 µM], COc1ccc2c3c(n(C)c2c1)[C@@H](CO)N(C(C)=O)CC31CCN(C(=O)C2CC2)CC1 3.46%, C/C=C/c1cnc2c(c1)C(=O)N([C@H](C)CO)C[C@H](C)[C@@H](CN(C)C(=O)Nc1ccc(C(F)(F)F)cc1)O2 0.996%, COc1cccc(NC(=O)N[C@@H]2CC[C@H](CC(=O)Nc3ccccc3)O[C@@H]2CO)c1 -24.4%, O=C(C[C@H]1CC[C@H]2[C@@H](COC[C@H](O)CN2CCC(F)(F)F)O1)N1CCC(Cc2ccccc2)CC1 32.1%, COc1ccc2c3c([nH]c2c1)[C@@H](CO)N(C(=O)c1ccccc1)CC31CCN(Cc2cccnc2)CC1 -8.66%, CN(C)C(=O)C[C@H]1C=C[C@@H](NC(=O)C2CCC2)[C@@H](CO)O1 24.4%, Cc1noc(C)c1S(=O)(=O)Nc1ccc2c(c1)C(=O)N([C@H](C)CO)C[C@@H](C)[C@@H](CN(C)S(=O)(=O)c1ccc(Cl)cc1)O2 -6.25%, Cc1noc(C)c1S(=O)(=O)Nc1ccc2c(c1)CC(=O)N([C@H](C)CO)C[C@H](C)[C@H](CN(C)S(=O)(=O)c1cn(C)cn1)O2 -15.2%, Cc1ccc(S(=O)(=O)N(C)CC(=O)N2CCc3ccccc32)cc1 -5.79% [at 12.3 µM], O=C(NCc1ccccc1)[C@H]1CCCN1C(=O)[C@@H]1CCCN1C(=O)c1ccc(Cl)cc1Cl -35.2% [at 12.3 µM], C[C@@H]1CN([C@H](C)CO)S(=O)(=O)c2ccc(C#CCN(C)C)cc2O[C@@H]1CN(C)C 5.39%, COc1ccc([N+](=O)[O-])cc1N(CC(O)CN(CC(C)C)CC(C)C)S(=O)(=O)c1ccc(C)cc1 (stereo not given) -12.9% [at 12.3 µM], Cc1ccc(CC2(C)C(=O)Nc3ccc(OC(F)(F)F)cc32)cc1 (stereo not given) 10.5% [at 12.3 µM], CCC(=O)N(C)C[C@H]1Oc2ncc(-c3ccccc3OC)cc2C(=O)N([C@H](C)CO)C[C@H]1C -7.79%, C[C@@H]1CN([C@@H](C)CO)S(=O)(=O)c2ccc(-c3cccnc3)cc2O[C@H]1CN(C)CC1CCOCC1 -3.87%, Cc1cccc(C)c1-n1nnnc1C(CCc1ccccc1)N1CCN(C/C=C/c2ccccc2)CC1 (stereo not given) -59.3% [at 12.3 µM], CCOC(=O)C(Cc1ccccc1)NC(=O)CCC(=O)c1ccc(OC)cc1 (stereo not given) 4.22% [at 12.3 µM], C/C=C/c1cnc2c(c1)C(=O)N([C@@H](C)CO)C[C@H](C)[C@@H](CN(C)C(=O)C1CC1)O2 10.3%, Cc1ccc(S(=O)(=O)N(C)C[C@@H]2Oc3ccc(NS(=O)(=O)c4cn(C)cn4)cc3C(=O)N([C@@H](C)CO)C[C@H]2C)cc1 -17.6%, O=C(CN1CCOCC1)NCC[C@H]1CC[C@@H](NC(=O)Nc2ccc(Cl)cc2)[C@@H](CO)O1 2.67%, O=C(COc1cc(Cl)c(Cl)cc1Cl)NCCc1ccccn1 -1.39% [at 12.3 µM], COC(=O)COc1cccc2c(=O)n(CC(=O)NCc3ccccc3)ccc12 -188% [at 12.3 µM], C[C@@H]1CN([C@H](C)CO)C(=O)Cc2cc(NS(=O)(=O)c3cccs3)ccc2O[C@@H]1CN(C)C(=O)Nc1ccc(F)cc1 -7.97%, C[C@@H]1CN([C@H](C)CO)C(=O)c2cc(NC(=O)Nc3cccc4ccccc34)ccc2O[C@@H](C)CCCCO[C@H]1CN(C)S(=O)(=O)c1cccs1 15.1%, CCCCCc1c(-c2cccc(Br)c2)ncn1CCc1ccccc1OC 11.9% [at 12.3 µM], CCCCCc1c(-c2ccc(OC)c(OC)c2)ncn1CCc1ccccc1OC 49.2% [at 12.3 µM], O=C(C[C@H]1C[C@H]2c3cc(NC(=O)CC4CC4)ccc3O[C@H]2[C@H](CO)O1)NCc1ccccc1 8.72%, CC(=O)C1=C(C)N(Cc2ccccc2)C(=S)NC1c1cccc(Br)c1 (stereo not given) 0.027% [at 12.3 µM], COC(=O)C1=C(C)N(Cc2ccc(F)cc2)C(=S)NC1c1cccc(Cl)c1 (stereo not given) 34.2% [at 12.3 µM], C[C@@H]1CCCCO[C@@H](CN(C)S(=O)(=O)c2cccs2)[C@@H](C)CN([C@H](C)CO)C(=O)c2cc(NC(=O)Nc3ccc4c(c3)OCO4)ccc2O1 4.87%, COCC(=O)Nc1ccc2c(c1)C(=O)N(C)C[C@H](OC)[C@@H](C)CN(C(=O)Cc1cccnc1)[C@@H](C)CO2 0.828%, S=c1c2[nH]cnc2ncn1CCSc1ncnc2nc[nH]c12 -6.63% [at 12.3 µM], CCC(=O)N1[C@H](C(=O)NCc2ccc(F)cc2)[C@@H](CO)[C@@H]2Cn3c(ccc(C4=CCCCC4)c3=O)[C@@H]21 22.3%, C[C@@H]1CCCCO[C@@H](CN(C)Cc2ccncc2)[C@@H](C)CN([C@@H](C)CO)C(=O)c2cc(N(C)C)ccc2O1 12.4%
